# Screen size: about 5,500 compounds; about 2,000 (36%) were called active. Another 18% or so got no clear call; they are omitted. Some of the results follow. A number with no mark means an inactive call. No stated cut-off is given here; in the data, active means normalized growth mostly below about 0.91 (no sharp cut-off); inconclusive means no clear call, values can overlap the other calls; inactive means mostly above about 0.92.
# Assay: chemical genetic growth profiling, strain panel (AID 1159580);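 further: tested at 20 µM; growth read once vehicle control cultures reached saturation at 30 °C; 1 = growth at the plate median or of vehicle wells; lower values mean less growth of the strain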
# Conditions: S. cerevisiae deletion strains, growth OD
compound,measurement,setting,value
CCCCCC[C@@H]([C@@H](C)O)n1cnc2c(N)ncnc21,normalized growth,"locus YAL040C, strain CLN3, hits give low values",1.02
same,normalized growth,"locus YCL061C, strain MRC1 (second series), hits give low values",1
same,normalized growth,"locus YDR150W, strain NUM1, hits give low values",1.01
same,normalized growth,"locus YDR363W, strain ESC2, hits give low values",1
same,normalized growth,"locus YER002W, strain NOP16, hits give low values",1.01
same,normalized growth,"locus YGR229C, strain SMI1, hits give low values",0.945
same,normalized growth,"locus YJR075W, strain HOC1, hits give low values",0.99
same,normalized growth,"locus YMR263W, strain SAP30, hits give low values",1
same,normalized growth,"locus YNL128W, strain TEP1, hits give low values",0.992
same,normalized growth,"locus YNL175C, strain NOP13, hits give low values",1.02
same,normalized growth,"locus YNL197C, strain WHI3, hits give low values",1.01
same,normalized growth,"locus YNL224C, strain SQS1, hits give low values",0.992
same,normalized growth,"locus YOR083W, strain WHI5 (second series), hits give low values",1.06
same,normalized growth,"locus YPL241C, strain CIN2, hits give low values",1
O=C(CSCc1nc(-c2ccc(Cl)cc2)cs1)N/N=C\c1cccs1,normalized growth,"locus YAR019C, strain CDC15, hits give low values",0.984
same,normalized growth,"locus YBL105C, strain PKC1, hits give low values",0.97
same,normalized growth,"locus YBR135W, strain CKS1, hits give low values",0.969
same,normalized growth,"locus YBR136W, strain MEC1, hits give low values",0.972
same,normalized growth,"locus YBR160W, strain CDC28, hits give low values",0.969
same,normalized growth,"locus YDL017W, strain CDC7, hits give low values",0.97
same,normalized growth,"locus YDL028C, strain MPS1, hits give low values",0.973
same,normalized growth,"locus YDL101C, strain DUN1, hits give low values",0.978
same,normalized growth,"locus YDL108W, strain KIN28, hits give low values",0.975
same,normalized growth,"locus YDL132W, strain cdc53, hits give low values",0.966
same,normalized growth,"locus YDL214C, strain PRR2, hits give low values",0.91
same,normalized growth,"locus YDR052C, strain DBF4, hits give low values",0.98
same,normalized growth,"locus YDR054C, strain cdc34, hits give low values",0.97
same,normalized growth,"locus YDR226W, strain ADK1, hits give low values",0.972
same,normalized growth,"locus YDR477W, strain SNF1, hits give low values",0.953
same,normalized growth,"locus YER123W, strain YCK3, hits give low values",0.908
same,normalized growth,"locus YER133W, strain GLC7, hits give low values",0.946
same,normalized growth,"locus YFL009W, strain cdc4, hits give low values",0.971
same,normalized growth,"locus YFL029C, strain CAK1, hits give low values",0.973
same,normalized growth,"locus YFR003C, strain YPI1, hits give low values",0.962
same,normalized growth,"locus YFR019W, strain FAB1, hits give low values",0.929
same,normalized growth,"locus YFR028C, strain CDC14, hits give low values",0.963
same,normalized growth,"locus YGR040W, strain KSS1, hits give low values",0.935
same,normalized growth,"locus YGR052W, strain FMP48, hits give low values",0.948
same,normalized growth,"locus YGR092W, strain DBF2, hits give low values",0.98
same,normalized growth,"locus YHR030C, strain SLT2, hits give low values",1.01
same,normalized growth,"locus YHR079C, strain IRE1, hits give low values",1.03
same,normalized growth,"locus YHR082C, strain KSP1, hits give low values",0.998
same,normalized growth,"locus YHR205W, strain SCH9, hits give low values",0.935
same,normalized growth,"locus YIL147C, strain SLN1, hits give low values",0.975
same,normalized growth,"locus YJL095W, strain BCK1, hits give low values",0.936
same,normalized growth,"locus YJL128C, strain PBS2, hits give low values",0.924
same,normalized growth,"locus YJL157C, strain FAR1, hits give low values",0.95
same,normalized growth,"locus YJR016C, strain ILV3, hits give low values",0.974
same,normalized growth,"locus YJR066W, strain TOR1 (second series), hits give low values",0.951
same,normalized growth,"locus YJR066W, strain TOR1, hits give low values",1.02
same,normalized growth,"locus YKL048C, strain ELM1, hits give low values",0.944
same,normalized growth,"locus YKL067W, strain YNK1, hits give low values",0.932
same,normalized growth,"locus YKL101W, strain HSL1, hits give low values",0.921
same,normalized growth,"locus YKL193C, strain SDS22, hits give low values",0.972
same,normalized growth,"locus YKL203C, strain TOR2, hits give low values",1
same,normalized growth,"locus YLR113W, strain HOG1, hits give low values",0.831 (active)
same,normalized growth,"locus YLR133W, strain CKI1, hits give low values",0.917
same,normalized growth,"locus YLR403W, strain SFP1, hits give low values",0.933
same,normalized growth,"locus YML070W, strain DAK1, hits give low values",0.93
same,normalized growth,"locus YMR001C, strain CDC5, hits give low values",0.976
same,normalized growth,"locus YMR205C, strain PFK2 (second series), hits give low values",0.942
same,normalized growth,"locus YMR277W, strain FCP1, hits give low values",0.98
same,normalized growth,"locus YNL006W, strain LST8, hits give low values",0.973
same,normalized growth,"locus YNL020C, strain ARK1, hits give low values",0.925
same,normalized growth,"locus YNL161W, strain CBK1, hits give low values",0.969
same,normalized growth,"locus YNL183C, strain NPR1, hits give low values",0.971
same,normalized growth,"locus YNL207W, strain RIO2, hits give low values",0.967
same,normalized growth,"locus YNL222W, strain SSU72, hits give low values",0.974
same,normalized growth,"locus YNL307C, strain MCK1 (second series), hits give low values",0.956
same,normalized growth,"locus YOL078W, strain AVO1, hits give low values",0.966
same,normalized growth,"locus YOL136C, strain PFK27, hits give low values",0.866
same,normalized growth,"locus YOR061W, strain CKA2, hits give low values",0.943
same,normalized growth,"locus YOR119C, strain RIO1, hits give low values",0.994
same,normalized growth,"locus YOR231W, strain MKK1, hits give low values",0.927
same,normalized growth,"locus YOR329C, strain SCD5, hits give low values",0.975
same,normalized growth,"locus YPL031C, strain PHO85, hits give low values",0.96
same,normalized growth,"locus YPL153C, strain RAD53, hits give low values",0.969
same,normalized growth,"locus YPL204W, strain HRR25, hits give low values",0.906
same,normalized growth,"locus YPL209C, strain IPL1, hits give low values",0.969
same,normalized growth,"locus YPL256C, strain CLN2, hits give low values",0.965
same,normalized growth,"locus YPR025C, strain CCL1, hits give low values",0.979
same,normalized growth,"locus YPR106W, strain ISR1, hits give low values",0.97
same,normalized growth,"locus YPR111W, strain DBF20, hits give low values",0.952
same,normalized growth,"strain NNK1, hits give low values",0.966
same,normalized growth,"strain TSCII, hits give low values",0.968

# — PubChem BioAssay AID1159580 (chemical genetic matrix, 2015)
